Experiment in all cases: NCI-60 one-dose screen, 48 h (100 = growth as untreated, 0 = no growth, -100 = all killed)
Conditions in all cases: 10 µM unless noted

Assay [1] concerns EKVX NSCLC.
Assay [2] deals with SN12C renal.
Assay [3] concerns UO-31 renal.
For assay [4], the system named is TK-10 renal.
In assay [5] the test system is ACHN renal.
In assay [6] the test system is CAKI-1 renal.
In assay [7] the test system is CCRF-CEM leukemia.
In assay [8] the test system is MOLT-4 leukemia.
The subject of assay [9] is SR leukemia.
Assay [10] concerns RPMI-8226 leukemia.
The test system of assay [11] is OVCAR-8 ovarian.
For assay [12], the system named is OVCAR-5 ovarian.
Assay [13] deals with OVCAR-4 ovarian.
For assay [14], the system named is SK-OV-3 ovarian.
Assay [15] deals with IGROV1 ovarian.
Assay [16] has as its system OVCAR-3 ovarian.
Assay [17] has as its system HS 578T breast.
Assay [18] concerns NCI/ADR-RES ovarian.
The test system of assay [19] is T-47D breast.
The subject of assay [20] is A498 renal.

From PubChem BioAssay (NCI) come the findings set out here.

About 83,000 compounds went through this panel and 20% of them were active in at least one assay; those are over-represented in the sample as a whole.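 How to read the values: 0–100, growth inhibition (40 = 60% inhibited); 0, no net growth; -100 to 0, cell death (-40 = 40% of starting cells died; -100 = all dead).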 A number with no mark means an inactive call. Calls of active or inactive are those of the source. The calls were made as follows: active = growth percent below 10; inactive = the rest.

Turning to `Nc1nc(N)c2c(n1)NC(c1ccc(F)cc1)CC(c1ccc(Nc3nc(NCCO)nc(Nc4ccc(Cl)cc4)n3)cc1)=N2` (stereo not given), the growth is 42.5% in [1]; 59.9% in assay [2]; 34.8% in [3]; 111% in assay [4]; 39.5% in assay [5]; 40.9% in assay [6]. Besides, the growth is -13.8% (active) in [7]; -17.5% (active) in assay [8]; -17.9% (active) in assay [9]; -37.6% (active) in assay [10]; 29% in assay [11]; 72% in assay [12]. Besides, the growth is 3.03% (active) in assay [13]; 84% in assay [14]; -25.9% (active) in assay [15]; 14.1% in assay [16]; 42.8% in [17]; 64.5% in [18]. For the same compound, in [19], the growth is 60%.

On to `C=C1CC[C@H]2[C@@](C)(CCC3OC(c4ccc(OCc5cn(C6CC(OC(C)=O)C(OC(C)=O)C(COC(C)=O)O6)nn5)cc4)OC[C@]32C)[C@@H]1/C=C/C1=CCOC1=O` (stereo not given in full), for which the growth was 52.3% in [1]; 67.5% in [2]; 57.7% in [3]; 119% in [4]; 72.7% in [5]; 77% in [6]. The growth in [7] is 65.7%; in assay [8], 62.1%; in [10] it was 41.2%; in [11] it was 81.8%; in assay [12] it was 97.4%; in [13] it was 72.7%. Moreover, the growth in assay [14] is 103%; in assay [15], 89.2%; in [16], 81.9%; in assay [17], 75.7%; in assay [18], 92.8%; in assay [19], 40%.

On to `COc1ccccc1/C=C/C=N/NC1=NC2C(S1)N(C)C(=O)N2C` (stereo not given), for which the growth in assay [1] was 40.1%; in assay [2] it was 39.1%; in assay [3] it was 49%; in assay [4], 76.3%; in assay [5], 46.3%; in [6], 30.6%. In addition, the growth in assay [20] was -18.2% (active); in assay [7] it was 15.3%; in assay [9] it was 13.2%; in assay [10] it was 10.6%; in [11] it was 31.1%; in assay [12], 52.3%. For the same compound, the growth in assay [13] was 72%; in [14], 32.9%; in [15] it was 46%; in assay [16] it was -12% (active); in [17], 3.97% (active); in assay [18] it was 28.9%. Besides, in assay [19], the growth was 31.2%.

For `Cn1cc(-c2cc(N)n3nc(-c4cn(C)c5ccc(F)cc45)cc3n2)c2cc(F)ccc21`, the growth was 93.5% in assay [1]; 11.8% in [2]; 21.2% in [3]; 48.7% in [4]; -38.6% (active) in assay [5]; 56.5% in assay [6]. The growth was 72.6% in [20]; 3.58% (active) in assay [8]; -16.2% (active) in assay [9]; 13.5% in assay [10]; 20% in assay [11]; 88.5% in assay [12]. Also, the growth in assay [13] is 23.6%; in assay [14] it was 128%; in assay [15], 42.7%; in assay [16] it was -0.991% (active); in assay [17], 18.5%; in assay [18] it was 66.5%. Moreover, in assay [19], the growth was 22.5%.

On to `CC(=O)Oc1ccccc1C(=O)Nc1cc(C(C)C)ccc1C`, for which the growth was 10.5% in assay [1]; 8.31% (active) in assay [2]; -0.422% (active) in [3]; 21% in [4]; 10.1% in [5]; 6.69% (active) in assay [6]. The growth was -29.4% (active) in assay [20]; 4.63% (active) in assay [8]; -28.1% (active) in assay [9]; 13.8% in assay [11]; 43.6% in assay [12]; 16.9% in assay [13]. In addition, the growth in [14] is 0.738% (active); in assay [15], 25.5%; in assay [16], 6.75% (active); in assay [17], 19.7%; in [18] it was 9.16% (active); in [19] it was 9.13% (active).

`COc1ccc(NC(=O)c2sc3nc(-c4cnccn4)cc(-c4cccs4)c3c2N)cc1`: the growth in [1] is 87.6%; in [2], 80.8%; in assay [3], 52.3%; in assay [4] it was 105%; in assay [5] it was 43.8%; in assay [6], 36.4%. Also, the growth in assay [20] was 49.5%; in assay [7], 94.6%; in [8], 83.5%; in [10] it was 74.2%; in [11], 71.7%; in assay [12], 93.1%. Also, the growth in assay [13] is 82.1%; in assay [14], 23.1%; in [15] it was 86.3%; in assay [16], 76.8%; in assay [17] it was 73.7%; in [18] it was 78.2%. Moreover, in assay [19], the growth was 67.8%.

As for `COc1ccc(/C=C/C(=O)c2ccc(NC(=O)CSc3nnc(-c4ccc5nc(-c6ccc(Cl)cc6)[nH]c5c4)o3)cc2)cc1`, the growth was 103% in assay [1]; 93.4% in assay [2]; 87.5% in [3]; 136% in assay [4]; 102% in [5]; 97.4% in assay [6]. Further, the growth was 111% in assay [20]; 59.9% in assay [7]; 80.5% in assay [9]; 64.4% in [10]; 79.5% in assay [11]; 107% in assay [12]. Further, the growth in assay [13] was 103%; in assay [14], 106%; in [15] it was 95.3%; in assay [16], 111%; in assay [17], 94.7%; in [18], 107%. In addition, the growth in assay [19] was 78%.

For `COC(=O)C1CN(S(=O)(=O)/N=C2\NC(=O)NC2=C(Cl)Cl)C1`, the growth is 104% in [1]; 101% in assay [2]; 88.7% in assay [3]; 139% in assay [4]; 106% in assay [5]; 101% in [6]. Besides, the growth in assay [7] was 95.5%; in [8] it was 104%; in [9], 94.4%; in [10] it was 85.2%; in assay [11], 99.9%; in [12], 116%. The growth in [13] is 123%; in assay [14], 113%; in [15] it was 109%; in [16], 116%; in [17] it was 104%; in [18] it was 109%. Further, the growth in assay [19] is 81%.
